GLS inh – inhibitors of human glutaminase (GLS). Potency, µM (top dose mostly 45.5 µM), for the others: top-dose activity change, negative = inhibition, usual class: inhibitors. GLS enzymatic activity, qHTS titration. actives 0.21% (n = 410,000). O94925; note: potency is the fitted concentration of half-maximal effect
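Glutamate formation by hKGA was monitored fluorometrically using coupled glutamate oxidase, HRP and Amplex Red. Substrate was added as 1 mM L-glutamine solution; incubation was 30 min at RT after an initial read.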
LDHA inh – blocks human lactate dehydrogenase A; P00338; actives 0.15% (n = 480,000); purified LDHA, NADH/diaphorase-resazurin fluorescence; stronger effect = lower value; activity change, % (values are at about 110 or 230 µM); in the data active = activity change below about -30%; inconclusive = mostly about -25% to -30%;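 note: plate controls were DMSO wells for no effect and wells without enzyme for full effect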
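Enzyme activity of human lactate dehydrogenase 5 (2 nM; 0.06 mM NADH, 0.2 mM pyruvate, 5 min, RT) is measured via a resazurin/diaphorase fluorescence readout of residual NADH.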
mIDH1 inhibitor – blocks human mutant IDH1 R132H enzyme | O75874 | IDH1-R132H enzyme, NADPH consumption, diaphorase/resazurin fluorescence | Potency, µM (titrated, usually from 76.6 µM), for inactives: at the top dose activity change, negative = inhibition, actives largely listed as inhibitors | actives 0.093% (n = 390,000); note: potency is the fitted concentration of half-maximal effect; nearly all actives have a fitted effect of over 65% in size
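IDH1-R132H (0.5 ug/mL dispensed) in pH 7.5 Tris buffer was preincubated 30 min with compound, then given a substrate mix of 0.016 mM NADPH and 2 mM alpha-KG for 80 min at room temperature; remaining NADPH was read by diaphorase/resazurin fluorescence.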
PKM2 activator – activators of human pyruvate kinase M2. P14618. purified PKM2, Kinase-Glo ATP luminescence, activation; response scale: 0% is enzyme alone, no compound. Potency, µM (highest dose often 57.5 µM), for inactives: top-dose activation, most hits filed as activators. actives 0.34% (n = 260,000); note: potency is the fitted concentration of half-maximal effect; nearly all actives have a fitted effect of over 55% in size
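Purified hPK-M2 (>95% pure) converted ADP (0.1 mM final) to ATP with 0.5 mM PEP in 50 mM imidazole pH7.2, KCl, MgCl2, Tween 20, BSA; 1 h at room temperature. ATP detected by Kinase-Glo luminescence.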
rTrxR1 inhibitor – rat TrxR1 inhibition; AID 588453; Potency, µM (series often up to 114 µM), for inactives: at the highest dose activity change, negative = inhibition, usual class: inhibitors; recombinant rTrxR1, NADPH fluorescence consumption, selenite substrate; O89049; actives 1% (n = 390,000); note: potency is the fitted concentration of half-maximal effect; nearly all actives have a fitted effect of over 65% in size
Target sequence (O89049 whole entry, looked up): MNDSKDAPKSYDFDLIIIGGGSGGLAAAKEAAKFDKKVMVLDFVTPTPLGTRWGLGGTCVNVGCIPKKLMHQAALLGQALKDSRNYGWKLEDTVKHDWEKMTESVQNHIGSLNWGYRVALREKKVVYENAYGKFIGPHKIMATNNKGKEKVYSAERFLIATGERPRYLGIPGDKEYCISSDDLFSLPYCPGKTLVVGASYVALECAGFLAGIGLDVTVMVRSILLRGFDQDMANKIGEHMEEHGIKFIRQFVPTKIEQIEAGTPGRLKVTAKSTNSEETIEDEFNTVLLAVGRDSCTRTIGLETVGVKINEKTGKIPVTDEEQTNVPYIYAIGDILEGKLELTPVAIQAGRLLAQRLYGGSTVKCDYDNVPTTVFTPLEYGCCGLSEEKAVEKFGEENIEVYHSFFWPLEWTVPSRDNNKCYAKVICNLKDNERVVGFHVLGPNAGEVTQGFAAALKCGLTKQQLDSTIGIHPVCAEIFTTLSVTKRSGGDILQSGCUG
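Rat TrxR1 (90 nM in the dispensed reagent) was pre-reduced with 400 uM NADPH for 5 min at room temperature, then incubated with compound for 15 min. After 400 uM selenite was added, NADPH fluorescence (Ex 340/Em 450 nm) was followed for 8 min.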
TrxR1 substrate – substrates of rat thioredoxin reductase 1 | purified TrxR1 substrate turnover, NADPH consumption readout | Potency, µM (titrated, usually from 114 µM), for the others: top-dose activity change, negative = substrate turnover | actives 0.01% (n = 390,000) | AID 588456 | O89049; note: potency is the fitted concentration of half-maximal effect; nearly all actives have a fitted effect of over 50% in size
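Rat TrxR1, dispensed at 90 nM, was prereduced with 400 uM NADPH (final) for 5 min at ~22 deg C, then incubated with compound 15 min before 400 uM selenite. A first-read NADPH fluorescence drop versus no-compound background flagged substrates.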
Active calls of the source: *; ! = not active in a repeat; [ ] = another dose, or the depositor's remark. A selection: hits, their analogues and other compounds. The true share with any hit is near 1.4%. Unless noted, calls come from the whole dose curve; as a rule, active = well fitted curve in the direction sought with a large enough effect; inconclusive = small, poorly fitted or top-dose-only effect, or another doubt; inactive = no such curve, though single readings can be large; an effect the other way counts as inactive or inconclusive. Unless noted, % is set by controls: 0 for no effect and ±100 for the full control effect.

Screening Cc1[nH]c2ccccc2c1C1=CC(=O)C=CC1=O returned GLS inh inconclusive, LDHA inh 45.6, mIDH1 inhibitor 3.3%, rTrxR1 inhibitor 25.1µM* and TrxR1 substrate 4.8%.
Screening CCN1C(=O)C=CC1=O returned rTrxR1 inhibitor 10.6µM*! and TrxR1 substrate -2.8%[57.1 µM].
Screening COc1ccc(S(=O)(=O)Cc2ccc(C(=O)N3CCc4ccccc4C3)o2)cc1 returned GLS inh -3.3%, LDHA inh 5.0, mIDH1 inhibitor 11.2%, PKM2 activator 4.6%, rTrxR1 inhibitor 50.1µM* and TrxR1 substrate 5.6%.
O=C(O)C1Sc2[nH]c(=O)sc2C2c3cc(Br)ccc3OC(=O)C12 (stereo not given) was read as GLS inh 10µM*, LDHA inh 4.1, mIDH1 inhibitor 0.0%, PKM2 activator -0.5%, rTrxR1 inhibitor -9.4% and TrxR1 substrate -3.6%.
`CN(CCO)c1cc(Sc2nc3ccccc3s2)c2nonc2c1[N+](=O)[O-]` gave GLS inh 22.6%, LDHA inh 34.1, mIDH1 inhibitor 6.2%, PKM2 activator inconclusive, rTrxR1 inhibitor 0.355µM* and TrxR1 substrate -6.9%.
COc1ccc(C(=O)OCCN2CCCCC2)cc1 was read as GLS inh -3.0%, LDHA inh -0.5, mIDH1 inhibitor 0.0%, PKM2 activator -8.0%, rTrxR1 inhibitor -1.7% and TrxR1 substrate -2.1%.
CC(C)[C@H](NC(=O)c1ccc(Cl)cc1)C(=O)OCC(=O)N1CCN(c2ccccc2)CC1 was read as GLS inh 6.3%, LDHA inh -5.2, mIDH1 inhibitor 2.4%, rTrxR1 inhibitor 31.6µM* and TrxR1 substrate 1.5%.
`CCNC(=O)NC(=O)C(C)OC(=O)CSc1ccc(Br)cc1` (stereo not given) gave LDHA inh -2.3.
Screening Cc1ccc(C)c(NCc2ccccn2)c1 returned LDHA inh 12.0.
`N#CC1=C(N)Oc2c(ccc3cccnc23)C1c1cccnc1` (stereo not given) gave GLS inh -19.1%, LDHA inh 2.5, mIDH1 inhibitor 1.9%, PKM2 activator -0.5%, rTrxR1 inhibitor 50.1µM* and TrxR1 substrate 20.8%.
For OCc1cccc(Nc2ncnc3sccc23)c1 the results were LDHA inh 2.3.
`O=C(O)CCC(=O)N1N=C(c2ccsc2)CC1c1ccccc1` (stereo not given) gave LDHA inh -4.3.
`COC(=O)C(C)OC(=O)c1c[nH]c2cc(Br)c(Br)cc12` (stereo not given) gave LDHA inh -6.8.
`C/C=C(/C)C(=O)Nc1cccc(C2=NOC3(C2)C[C@@H](C(N)=O)N(C(=O)CCCCC)C3)c1` (stereo not given in full) gave GLS inh 1.8%, LDHA inh 1.0, mIDH1 inhibitor -6.1%, PKM2 activator -4.5%, rTrxR1 inhibitor 12.7%[57.1 µM] and TrxR1 substrate 11.5%[57.1 µM].
C/C=C/C=C\C(=O)Nc1cccc(C2=NOC3(C2)C[C@H](C(N)=O)N(C(=O)CC#N)C3)c1 (stereo not given in full) was read as GLS inh -23.0%, LDHA inh 2.4, mIDH1 inhibitor 4.1%, PKM2 activator 20µM*, rTrxR1 inhibitor 22.4µM* and TrxR1 substrate 1.2%.
c1ccc(Cn2c(SCc3nc4ccccc4s3)nnc2-c2ccco2)cc1 was read as GLS inh 6.2%, LDHA inh -3.3, mIDH1 inhibitor 2.7%, PKM2 activator 5.0%, rTrxR1 inhibitor 10µM* and TrxR1 substrate 7.9%[57.1 µM].
Screening Cc1cc(C(=O)N/N=C/c2ccncc2)cs1 returned LDHA inh -4.9.
COc1cc(C(C(=O)NC2CCCC2)N(C(=O)c2snc(C(N)=O)c2N)c2ccccc2)cc(OC)c1OC (stereo not given) was read as GLS inh -3.6%, LDHA inh -6.8, mIDH1 inhibitor -14.2%, rTrxR1 inhibitor 14.3% and TrxR1 substrate 8.6%.
Screening CCCCCn1c(CCC(=O)NCc2cccc(OC)c2)nc2c1c(=O)[nH]c(=O)n2CCCC returned LDHA inh 3.6.
Screening Cc1cc(C)n2cc(CSc3nnnn3-c3ccccc3)nc2n1 returned GLS inh -1.6%, LDHA inh -1.0, mIDH1 inhibitor 9.3%, PKM2 activator 8.91µM*, rTrxR1 inhibitor 1.5% and TrxR1 substrate 8.1%.
`Cc1ccnc(SCc2cc(=O)c(OC(=O)c3ccc(Br)o3)co2)n1` gave GLS inh 18.2%, LDHA inh 1.2, mIDH1 inhibitor -7.2%, PKM2 activator 16.5%, rTrxR1 inhibitor inconclusive and TrxR1 substrate -3.8%.
For COCc1ccc(CNC(=O)CC(C)C)cc1 the results were LDHA inh 5.9.
Screening NS(=O)(=O)c1ccc2c(c1)C(=NO)c1cc(S(N)(=O)=O)ccc1-2 returned GLS inh 8.4%, LDHA inh -1.7, mIDH1 inhibitor 9.2%, PKM2 activator 3.98µM*, rTrxR1 inhibitor 15.3% and TrxR1 substrate 5.0%.
CC(=O)c1sc(NC(=O)C2(F)C(F)(F)C(F)(F)C(F)(F)C(F)(F)C2(F)F)nc1C was read as GLS inh 13.5%, LDHA inh 0.3, mIDH1 inhibitor -7.4%, PKM2 activator -9.6%, rTrxR1 inhibitor 35.5µM* and TrxR1 substrate inconclusive.
For O=C(C(Cl)c1ccccc1)N1CCCC1 (stereo not given) the results were GLS inh -2.1%, LDHA inh -12.9, mIDH1 inhibitor 1.5%, PKM2 activator 1.2%, rTrxR1 inhibitor 20µM* and TrxR1 substrate 5.6%[57.1 µM].
`COc1ccc(C(O)(CCc2ccccc2)CCN2CCCCC2)cc1` (stereo not given) gave GLS inh -4.3%, LDHA inh -2.8, mIDH1 inhibitor 0.0%, PKM2 activator 5.2%, rTrxR1 inhibitor 8.91µM* and TrxR1 substrate 6.8%[57.1 µM].
For O=C(Nc1cccc(S(=O)(=O)N2CCCCCC2)c1)c1cccc2cccnc12 the results were LDHA inh -0.2.
`COc1ccc(-n2nnnc2SCC(=O)NC(C)c2ccc(-c3ccccc3)cc2)cc1` (stereo not given) gave LDHA inh 13.1.
For CC(C)(C)OC(=O)NCCCCCc1nnc(SCC(=O)Nc2cccc(Cl)c2)o1 the results were GLS inh 18.0%, LDHA inh -2.5, mIDH1 inhibitor 3.2%, PKM2 activator 25.1µM*, rTrxR1 inhibitor -2.2% and TrxR1 substrate -8.6%.
For O=S(=O)(NCCNc1nccc(C(F)(F)F)n1)c1ccccc1 the results were GLS inh -10.0%, LDHA inh 1.9, mIDH1 inhibitor 5.1%, PKM2 activator 17.8µM*, rTrxR1 inhibitor 2.1%[57.1 µM] and TrxR1 substrate 6.6%[57.1 µM].
`CCCC1C2CN(C(C)=O)CC=C2C(C#N)=C(N)C1(C#N)C#N` (stereo not given) gave GLS inh 2.7%, LDHA inh 4.1, mIDH1 inhibitor -8.2%, PKM2 activator -5.8%, rTrxR1 inhibitor -5.9%[57.1 µM] and TrxR1 substrate 22.6%[57.1 µM].
For CNC(=O)Cc1ccc(NC(=O)C2CCCCC2)cc1 the results were LDHA inh 2.3.
